The list is not random: actives were taken first. Their share in the collection is about 6.5%.
VACV mCherry inh: inhibitors of vaccinia virus infection (mCherry reporter signal). AID 720579. Potency, µM (titrated, usually from 36.5 µM), for the others: at the highest dose activity change, negative = inhibition, most hits filed as inhibitors. 0.63% of 310,000 active. Vaccinia virus mCherry reporter infection, fluorescence; calls by dose curve; tested in A549 cells; further: potency means the concentration at half of the fitted maximal effect; nearly all actives have a fitted effect of over 35% in size
FMDV antiviral: foot and mouth disease virus antiviral activity; 1.2% of 410,000 active; AID 1159524; Potency, µM (series often up to 57.9 µM), without a hit: at the top dose activity change, negative = inhibition, actives largely listed as inhibitors; FMDV antiviral cell-based qHTS; calls by dose curve; tested in HEK293T cells; further: read-out not given here; potency means the concentration at half of the fitted maximal effect; nearly all actives have a fitted effect of over 45% in size
Lassa entry inh: inhibitors of Lassa virus binding or cell entry; Potency, µM (series often up to 37.9 µM), for the others: at the top dose activity change, negative = inhibition, usual class: inhibitors; 1.2% of 300,000 active; Lassa virus pseudotype entry inhibition, cell reporter; calls by dose curve; tested in HEK293 cells; further: potency means the concentration at half of the fitted maximal effect; nearly all actives have a fitted effect of over 50% in size
Marburg entry inh: inhibitors of Marburg virus binding or cell entry; Marburg virus pseudotyped entry inhibition, cell reporter; Potency, µM (top dose mostly 37.8 µM), for the others: at the highest dose activity change, negative = inhibition, actives largely listed as inhibitors; 1.8% of 300,000 active; AID 540276; calls by dose curve; tested in HEK293 cells; further: potency means the concentration at half of the fitted maximal effect
HCMV antiviral: human cytomegalovirus inhibition; HFF cells, HCMV-luciferase reporter, 72 h; active compounds read low; activity change, negative = inhibition, % at 57.5 µM; 4.5% of 410,000 active; in the data active means activity change below about -60%; inconclusive means no clear call, values can overlap the other calls; inactive means above about -39%
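Compounds were evaluated in HFFs infected with an HCMV luciferase reporter virus (MOI 1 PFU/cell). Luciferase in lysates collected 72 h post infection served as the replication measure.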
VACV Venus inh: inhibitors of vaccinia virus (Venus reporter) | Vaccinia virus Venus reporter expression, fluorescence | Potency, µM (highest dose often 36.5 µM), inactives show at the highest dose activity change, negative = inhibition, most hits filed as inhibitors | 0.46% of 330,000 active; calls by dose curve; tested in A549 cells; further: potency means the concentration at half of the fitted maximal effect; nearly all actives have a fitted effect of over 30% in size
* hit, by the source's call; i = inactive; ? = inconclusive; . = no result shown; [ ] = remark or other dose. On the % scale 0 is the no-effect control and ±100 the full control effect.

SMILES | VACV mCherry inh | FMDV antiviral | Lassa entry inh | Marburg entry inh | HCMV antiviral | VACV Venus inh
O=C(Nc1ccc(C(=O)N2CCOCC2)cc1)c1cc(-c2cccnc2)nc2ccc(Br)cc12 | -26.3% | ? | ? | ? | -106.7* | -19.9%
O=C(COc1ccc2ccc(=O)oc2c1)NC1CCCC1 | . | -14.8% | . | . | -62.3* | .
COc1ccc(NS(=O)(=O)c2cc(C(=O)N3CCN(C(C)=O)CC3)ccc2Cl)cc1 | i | 3.1% | -23.5%[46.1 µM] | -12.3%[46.1 µM] | -19.3 | 6.8%
O=C(Nc1ccc(N2CCCC2)c(Cl)c1)c1ccc([N+](=O)[O-])o1 | 15.8µM* | 11.8% | ? | 8.91µM* | -89.2* | 14.1µM*
Cc1cccc(-n2c(C)cc(C(=O)C(=O)Nc3ccccc3F)c2C)c1C | -8.4% | 0.0% | 11.8%[46.1 µM] | 5.0%[46.1 µM] | -66.6* | -5.5%
C=CCn1c2ccccc2c2nnc(SCN3C(=O)c4ccccc4C3=O)nc21 | . | -12.7% | 1.2% | 4.7%[46.1 µM] | 8.8 | -25.2%
Cc1nn(-c2ccccc2)c(C)c1/C=N/NC(=O)CSc1nc2ccccc2c(=O)n1-c1ccc(Br)cc1 | -0.8% | -6.6% | -24.9% | ? | -8.2 | -24.0%
COc1ccc(N2CCC(CNC(=O)Nc3ccc(OC)cc3OC)C2)cc1 (centres undefined) | -15.7% | -17.5% | -17.5% | 7.2% | -80.1* | 10µM*
Cc1sc2ncnc(N3CCC(C(=O)NNC(=O)COc4cccc(C(F)(F)F)c4)CC3)c2c1C | i | 25.1µM* | 3.3% | -0.4% | -1.6 | -14.8%
O=C(NCc1ccccc1Cl)O[C@H]1CC[C@@]23CCCN2C(=O)CCC[C@H]3[C@H]1Cc1ccccc1 | . | . | . | . | -2.4 | .
CCCc1cc(-c2[nH]ncc2-c2ccc(C(=O)OCC)o2)c(O)cc1O | ? | . | -17.4% | ? | -62.0* | ?
CN(C)S(=O)(=O)c1cc(NC(=O)CSc2nn(-c3ccc(Cl)cc3)c(=S)s2)ccc1Cl | ? | ? | ? | ? | -84.5* | ?
Cc1cc(C)cc(C(=O)N(CCc2ccccc2)C2CC3CCC(C2)N3C)c1 (centres undefined) | -10.8% | -12.3% | ? | 3.16µM* | -28.5 | ?
CCOC(=O)CSc1nnc(NC(=O)CN2CCCCC2)s1 | -5.5% | -12.0% | 24.9%[46.1 µM] | ? | 4.4 | -18.1%
COc1ccc(CCNC(=O)C2CCCN(c3ncccn3)C2)cc1 (centres undefined) | -2.2% | 30.6% | 4.6%[46.1 µM] | 3.9%[46.1 µM] | -69.4* | -2.7%
Fc1cc(F)c(-c2nc3ccccc3nc2-c2ccccc2)c(F)c1 | . | . | . | . | -11.9 | .
Cc1ccc2cc(C(c3nnnn3Cc3ccccc3)N3CCc4ccccc43)c(=O)[nH]c2c1 (centres undefined) | . | 23.2% | ? | ? | -6.7 | .
C=CCNc1nc(Cl)nc(Nc2cc(Cl)ccc2OC)n1 | -14.0% | -12.2% | 2.8% | 12.6µM* | -27.7 | -3.9%
C=CCn1cccc(C(=O)Nc2ccc(F)cc2)c1=O | . | 9.7% | . | . | -16.0 | .
Cc1cccc(C)c1N=C1NN=C(c2ccccc2F)CS1 | -2.6% | -19.9% | -0.1% | ? | -0.1 | -15.0%
O=C(c1ccc(CS(=O)Cc2ccccc2Cl)o1)N1CCN(c2cccc(Cl)c2)CC1 (centres undefined) | -12.2% | -25.3% | ? | ? | -23.3 | -23.6%
CN(C)S(=O)(=O)Oc1ccsc1C(=O)Nc1ccccc1Cl | . | -22.7% | -8.5% | -12.1% | -13.0 | .
Cc1c(Cl)cccc1NC(=O)Nc1ccc2snnc2c1 | ? | 0.0% | ? | ? | -103.9* | ?
FC(F)(F)c1nc2nccnc2[nH]1 | -11.7% | -7.9% | . | . | -22.3 | -0.5%
Cc1cccc(C(=O)NC(=S)NNC(=O)Cc2ccccc2)c1 | -25.8% | -25.7% | 16.5% | 1.0% | -83.5* | -7.0%
SMILES | VACV mCherry inh | FMDV antiviral | Lassa entry inh | Marburg entry inh | HCMV antiviral | VACV Venus inh
COc1ccc(/C=C/C(O)=C2/C(=O)N(C)C3(C)CC2c2ccccc2O3)cc1 (centres undefined) | . | 14.1µM* | ? | 8.2µM* | -84.9* | .
Nc1c2c(nc3sc4c(c13)CCCC4)CCCC2 | -9.2% | -3.5% | 25.9%[46.1 µM] | ? | -71.6* | ?
Cc1c2cnn(CC(=O)NCCCN3CC(C)CC(C)C3)c(=O)c2c(C)n1Cc1ccccc1Cl (centres undefined) | -22.0% | -12.8% | ? | ? | -68.7* | ?
Cc1ccc(-c2csc3nc4ccc(C(=O)NCCO)cc4c(=O)n23)cc1 | -0.6% | -18.9% | . | . | -89.8* | -10.0%
COc1ccc(OCCSc2nc(C)nc3ccccc23)cc1 | -10.5% | ? | ? | ? | -64.6* | -15.8%
CCN1CCN(c2sc(S(=O)(=O)CC)nc2S(=O)(=O)c2ccc(Cl)cc2)CC1 | -19.2% | -9.4% | . | . | ? | -21.1%
COc1ccccc1Nc1nc2c(S(=O)(=O)c3ccc(C(C)C)cc3)nnn2c2ccsc12 | -10.7% | -12.5% | 22.5%[46.1 µM] | . | 19.5 | -8.8%
COc1ccccc1Nc1nc(-c2sc(NC(=O)C(C)(C)C)nc2C)cs1 | ? | -16.7% | . | . | -87.6* | -29.0%
CC(C)(C)OC(=O)/C=C/[C@@H]1Cc2ccccc2N1 | . | . | . | . | 32.9 | .
COc1ccc2oc3cc(C)[n+]([O-])c(-c4ccc(C)cc4)c3c2c1 | -10.6% | 25.1µM* | ? | ? | -92.9* | -20.6%
C(=Nc1ccc(/C=C/c2ccnc3ccccc23)cc1)c1ccco1 | -18.2% | . | . | . | . | -16.3%
Fc1ccccc1N1CCN(c2ncnc3c2nc2n3CCCCC2)CC1 | -13.0% | ? | -7.6%[46.1 µM] | . | 6.6 | -12.0%
O=C(c1ccco1)N1CCN(C(c2cccs2)c2nnnn2C2CCCC2)CC1 (centres undefined) | -15.0% | 17.8% | 10.7% | ? | -100.7* | -14.5%
CN(CCOc1ccccc1)CC(=O)Nc1ccc(Br)cc1F | -21.3% | 10.0% | -0.5%[46.1 µM] | -21.5%[46.1 µM] | 41.6 | -13.5%
Cc1c(N2C(=O)S[C@H](CC(=O)O)C2=O)c(=O)n(-c2ccccc2)n1C | . | . | . | 11.7% | . | .
CC1(C)CC[C@]2(C(=O)O[C@@H]3O[C@H](CO)[C@@H](O)[C@H](O)[C@H]3O)CC[C@]3(C)C(=CCC4[C@@]5(C)CC[C@H](O[C@@H]6O[C@H](C(=O)O)[C@@H](O[C@H]7OC[C@@H](O)[C@@H](O)[C@@H]7O)[C@H](O)[C@H]6O)C(C)(C)C5CC[C@]43C)[C@@H]2C1 (some centres undefined) | i | -14.7% | . | . | 27.5 | -3.1%
COc1cccc(C(NC(C)=O)c2nc(-c3ccncc3)cs2)c1 (centres undefined) | i | -17.6% | . | . | 16.1 | 0.9%
O=c1cnn([C@@H]2O[C@H](CO)[C@@H](O)[C@H]2O)c(=O)[nH]1 | ? | -6.1% | 0.092µM* | ? | . | -0.2%
Cc1c(C(C)NC(=O)c2cc(COc3cccc4cnccc34)on2)cnn1C (centres undefined) | . | ? | . | . | -85.5* | .
COCCNC(=S)N/N=C/c1ccccc1C(=O)O | -19.5% | 9.1% | 10.0% | 16.0% | -4.9 | -13.3%
CCOc1nc(Nc2cc(Cl)ccc2OC)nc(OCC)n1 | . | -5.0% | -17.3% | 6.0% | -18.8 | -2.7%
CC(NC(=O)C1CCOCC1)c1nnc2n1CCN(Cc1cc3c(cc1Cl)OCO3)CC2 (centres undefined) | 0.0% | -11.9% | . | . | . | -20.7%

Screening results (PubChem)
